Reference: PubChem BioAssay (NCATS)
“And” between values parts separate entries of the source, which are not always exact repeats. Identical values can stand only once. Results filed as inconclusive are left out. The source made the active and inactive calls. Unless noted, the call rests on the fitted dose curve; in most records, active means well fitted curve in the direction sought with a large enough effect; inconclusive means small, poorly fitted or top-dose-only effect, or another doubt; inactive means no such curve, though single readings can be large; an effect the other way counts as inactive or inconclusive.

What was measured:
[1] = Cell Viability - Renal Proximal Tubule (AID 545); settings: renal proximal tubule cells viability, primary cells of rat origin; at 91.7 µM (top of the series);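 further: cells exposed to compound for 40 hours; nearly all actives have a fitted effect of over 40% in size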
Summary of the method: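 Rat kidney proximal tubule cells, freshly isolated; 1000 cells/well, 5 hr settle, compound 40 hr 37 °C. CellTiter-Glo 20 min RT, luminescence read. AC50 by standard Hill fit.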

[2] = Cellular Toxicity (caspase-3) Jurkat (AID 655); settings: Jurkat caspase-3 activation, luminescence, DMSO = 0%, tamoxifen = 100%; at 92.2 µM (top of the series);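 further: cells exposed to compound for 16 h at 37 °C before reading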
Summary of the method: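 Luminescent caspase-3/7 readout (aminoluciferin substrate cleavage) in human T-cell leukemia Jurkat cells after 16 hr compound exposure. Concentration-response normalized to DMSO and 100 uM tamoxifen; AC50 by standard Hill equation.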

[3] = Cell Viability - LYMP2-001 (AID 921);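 further: 0% = DMSO only and full inhibition = tetraoctylammonium bromide control wells; nearly all actives have a fitted effect of over 70% in size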
Summary of the method: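 CellTiter-Glo luminescence (intracellular ATP) after 24 hr compound exposure at 37 C, 2500 lymphoblastoid cells/well in complete medium. AC50 fitted with standard Hill equation; tetraoctylammonium bromide positive control.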

[4] = Cell Viability - LYMP1-003 - Assay at 24 hr (AID 963);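 further: plate controls were DMSO only for no effect and tetraoctylammonium bromide positive control for full effect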
Summary of the method: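 Human lymphoblastoid LYMP1-003 cells, 2500/well, treated 24 h at 37 C in complete medium. Viability read as intracellular ATP by CellTiter-Glo luminescence after 30 min at room temperature; AC50 from Hill-equation fits of qHTS concentration-response.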

[5] = Cell Viability - LYMP2-004 (AID 966);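 further: plate controls were DMSO only for no effect and tetraoctylammonium bromide control for full effect; nearly all actives have a fitted effect of over 65% in size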
Summary of the method: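 Lymphoblastoid LYMP2-004 cells, 2500 per well, were preincubated for 5 hr and then treated with compound for 24 h at 37 C in complete medium. Viability was read as cellular ATP by CellTiter-Glo luminescence, and AC50 values were taken from Hill fits to concentration-response data.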

[6] = Cell Viability - LYMP2-005 (AID 967);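 further: plate controls were DMSO only for no effect and 92 µM tetraoctylammonium bromide control for full effect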
Summary of the method: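 Steps: seed 2500 LYMP2-005 cells/well, incubate 5 h at 37 C, add compound, incubate 24 h at 37 C, add CellTiter-Glo, wait 30 min at RT, read luminescence. Concentration-response data fitted to Hill equation for AC50.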

[7] = Cell Viability - LYMP2-019 (AID 973);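 further: 0% = DMSO alone and full effect = 92 µM tetraoctylammonium bromide; nearly all actives have a fitted effect of over 55% in size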
Summary of the method: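 Human lymphoblastoid LYMP2-019 cells (2500/well) preincubated 5 h at 37 C, then treated 24 h at 37 C in complete medium. Viability by CellTiter-Glo ATP luminescence after 30 min at room temperature; AC50 from Hill fits.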

[8] = Cell Viability - LYMP2-021 (AID 974);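 further: compound exposure lasts 24 hours at 37 °C; on the % scale 0 is the no-effect control and ±100 the full control effect; nearly all actives have a fitted effect of over 55% in size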
Summary of the method: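 Human lymphoblastoid LYMP2-021 cells, 2500/well in complete medium, treated 24 hours at 37 C. Intracellular ATP by CellTiter-Glo luminescence (30 min, RT); AC50 from Hill fits of concentration-response.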

[9] = Cell Viability - LYMP2-023 (AID 975);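 further: cellular ATP measured by luciferase luminescence as viability proxy; plate controls were DMSO only for no effect and 92 µM tetraoctylammonium bromide control for full effect; nearly all actives have a fitted effect of over 55% in size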
Summary of the method: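 LYMP2-023 human lymphoblastoid cells, 2500/well, preincubated 5 hr at 37 C, then compound-treated 24 hr at 37 C in complete medium. CellTiter-Glo luminescence (ATP) after 30 min at room temperature; AC50 from Hill-equation fits; tetraoctylammonium bromide positive control.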

[10] = Cell Viability - LYMP2-025 (AID 976);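 further: plate controls were DMSO only for no effect and tetraoctylammonium bromide control for full effect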
Summary of the method: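 Human lymphoblastoid LYMP2-025 cells, 2500/well, exposed 24 h at 37 C in complete medium in 1536-well qHTS. Viability as cellular ATP by CellTiter-Glo luminescence; AC50 from Hill fits of concentration-response data.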

[11] = Cell Viability - LYMP2-002 (AID 977);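 further: compound exposure lasted 24 h at 37 °C; plate controls were DMSO only for no effect and 92 µM tetraoctylammonium bromide for full effect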
Summary of the method: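 Human lymphoblastoid LYMP2-002 cells, 2500 per well, exposed to compounds for 24 h at 37 C in complete medium; viability read as intracellular ATP by CellTiter-Glo luminescence, AC50 from Hill fits.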

[12] = Cell Viability - LYMP2-006 (AID 978); further: on the % scale 0 is the no-effect control and ±100 the full control effect; nearly all actives have a fitted effect of over 60% in size
Summary of the method: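 qHTS, 1536-well; 2500 cells/well, 5 hr 37 C; cpd 24 hr 37 C; CellTiter-Glo 30 min RT; luminescence. Tetraoctylammonium bromide pos. ctrl. AC50 via Hill eqn.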

[13] = Cell Viability - LYMP2-014 (AID 983);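 further: plate controls were DMSO only for no effect and 92 µM tetraoctylammonium bromide for full effect; nearly all actives have a fitted effect of over 50% in size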
Summary of the method: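 LYMP2-014 human lymphoblastoid cells, 2500/well, treated 24 h at 37 C in complete medium; viability by CellTiter-Glo ATP luminescence after 30 min at room temperature. AC50 from Hill fits of qHTS concentration-response; tetraoctylammonium bromide positive control.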

[14] = Cell Viability - LYMP2-016 (AID 984); further: on the % scale 0 is the no-effect control and ±100 the full control effect; nearly all actives have a fitted effect of over 55% in size
Summary of the method: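 qHTS, 1536-well: 2500 LYMP2-016 cells/well, 5 hr 37 C, compound added, 24 hr 37 C, CellTiter-Glo 30 min RT, luminescence. Tetraoctylammonium bromide positive control. AC50 via Hill fit.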

[15] = Cell Viability - LYMP2-026 (AID 989); further: on the % scale 0 is the no-effect control and ±100 the full control effect; nearly all actives have a fitted effect of over 50% in size
Summary of the method: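 Human lymphoblastoid LYMP2-026 cells, 2500/well, exposed to compound 24 h at 37 C in complete medium. Viability as intracellular ATP by CellTiter-Glo luminescence; AC50 from Hill fits of qHTS concentration-response.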

[16] = Cell Viability - LYMP1-002 - Assay at 24 hr (AID 993); further: on the % scale 0 is the no-effect control and ±100 the full control effect
Summary of the method: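 Human lymphoblastoid LYMP1-002 cells (2500/well) treated 24 h at 37 °C; viability as intracellular ATP by CellTiter-Glo luminescence. Tetraoctylammonium bromide as positive control; AC50 from Hill-equation fits of qHTS concentration-response.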

[17] = target: Thyroid hormone receptor beta (Homo sapiens) (UniProt P10828); test: qHTS assay for small molecule agonists of thyroid hormone receptor beta signaling (AID 588545; calls by dose curve)
Thyroid hormone receptor beta (Homo sapiens), sequence (P10828 whole entry, looked up): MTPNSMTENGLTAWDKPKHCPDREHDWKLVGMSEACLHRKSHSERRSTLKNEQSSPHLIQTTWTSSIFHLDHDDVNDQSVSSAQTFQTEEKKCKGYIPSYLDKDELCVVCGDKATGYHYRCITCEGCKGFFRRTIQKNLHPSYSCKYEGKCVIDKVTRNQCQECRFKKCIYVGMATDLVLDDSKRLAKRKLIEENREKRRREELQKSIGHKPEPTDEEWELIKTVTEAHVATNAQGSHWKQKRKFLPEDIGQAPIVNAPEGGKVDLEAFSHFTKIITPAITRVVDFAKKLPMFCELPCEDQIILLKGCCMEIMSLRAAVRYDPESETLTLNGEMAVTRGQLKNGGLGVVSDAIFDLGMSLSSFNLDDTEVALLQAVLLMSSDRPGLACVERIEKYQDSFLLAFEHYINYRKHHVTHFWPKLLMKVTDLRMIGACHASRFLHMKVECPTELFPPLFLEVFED
Summary of the method: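 Agonist-mode beta-lactamase reporter assay, HEK 293 cells, 2% charcoal/dextran FBS; cells plated 4 hrs, compound 18 hrs at 37 C, CCF4 2 hrs RT. Normalized to 10 nM T3 (100%) and DMSO (0%); Hill fit gives EC50, efficacy.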

[18] = target: Retinoic acid receptor RXR-alpha (Homo sapiens) (UniProt P19793); test: qHTS assay for small molecule antagonists of retinoid X receptor alpha signaling (AID 588546; active means well fitted inhibition curve with a large enough effect in the signal ratio, with a control signal flat, not every such curve was filed as active; the % refers to the signal ratio;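 further: cells stimulated with 9-cis-retinoic acid as agonist; on the % scale 0 is the no-effect control and ±100 the full control effect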); settings: HEK293T RXRa-UAS-bla, beta-lactamase ratio, antagonist mode
Retinoic acid receptor RXR-alpha (Homo sapiens), sequence (P19793 whole entry, looked up): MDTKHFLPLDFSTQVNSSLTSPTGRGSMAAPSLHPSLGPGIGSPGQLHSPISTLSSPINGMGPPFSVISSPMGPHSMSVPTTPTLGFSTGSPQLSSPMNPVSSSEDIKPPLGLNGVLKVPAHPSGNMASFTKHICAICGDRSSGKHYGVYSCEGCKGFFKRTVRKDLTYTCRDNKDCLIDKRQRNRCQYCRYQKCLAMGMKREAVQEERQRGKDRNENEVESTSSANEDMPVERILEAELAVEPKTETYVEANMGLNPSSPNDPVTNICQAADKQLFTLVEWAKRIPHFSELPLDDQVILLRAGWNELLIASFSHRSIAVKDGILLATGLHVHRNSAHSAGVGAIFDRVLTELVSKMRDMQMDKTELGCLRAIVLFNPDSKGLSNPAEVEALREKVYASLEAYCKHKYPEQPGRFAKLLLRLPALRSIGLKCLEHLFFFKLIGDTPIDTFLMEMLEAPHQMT
Summary of the method: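 Beta-lactamase reporter inhibition, read as CCF4 fluorescence ratio (ex 405, em 460/530 nm) after 2 h at RT. HEK293T UAS-bla cells, 2500/well, were stimulated with 9-cis-RA at 500 or 100 nM final alongside test compound for 18 h at 37 C.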

[19] = target: Voltage-gated inwardly rectifying potassium channel KCNH2 (Homo sapiens) (UniProt Q12809); test: qHTS Assay for Small Molecule Inhibitors of the Human hERG Channel Activity (AID 588834);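 further: top concentration of the series differs between compounds; on the % scale 0 is the no-effect control and ±100 the full control effect; lower thallium flux fluorescence means stronger hERG block; nearly all actives have a fitted effect of over 50% in size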
Voltage-gated inwardly rectifying potassium channel KCNH2 (Homo sapiens), sequence (Q12809 whole entry, looked up): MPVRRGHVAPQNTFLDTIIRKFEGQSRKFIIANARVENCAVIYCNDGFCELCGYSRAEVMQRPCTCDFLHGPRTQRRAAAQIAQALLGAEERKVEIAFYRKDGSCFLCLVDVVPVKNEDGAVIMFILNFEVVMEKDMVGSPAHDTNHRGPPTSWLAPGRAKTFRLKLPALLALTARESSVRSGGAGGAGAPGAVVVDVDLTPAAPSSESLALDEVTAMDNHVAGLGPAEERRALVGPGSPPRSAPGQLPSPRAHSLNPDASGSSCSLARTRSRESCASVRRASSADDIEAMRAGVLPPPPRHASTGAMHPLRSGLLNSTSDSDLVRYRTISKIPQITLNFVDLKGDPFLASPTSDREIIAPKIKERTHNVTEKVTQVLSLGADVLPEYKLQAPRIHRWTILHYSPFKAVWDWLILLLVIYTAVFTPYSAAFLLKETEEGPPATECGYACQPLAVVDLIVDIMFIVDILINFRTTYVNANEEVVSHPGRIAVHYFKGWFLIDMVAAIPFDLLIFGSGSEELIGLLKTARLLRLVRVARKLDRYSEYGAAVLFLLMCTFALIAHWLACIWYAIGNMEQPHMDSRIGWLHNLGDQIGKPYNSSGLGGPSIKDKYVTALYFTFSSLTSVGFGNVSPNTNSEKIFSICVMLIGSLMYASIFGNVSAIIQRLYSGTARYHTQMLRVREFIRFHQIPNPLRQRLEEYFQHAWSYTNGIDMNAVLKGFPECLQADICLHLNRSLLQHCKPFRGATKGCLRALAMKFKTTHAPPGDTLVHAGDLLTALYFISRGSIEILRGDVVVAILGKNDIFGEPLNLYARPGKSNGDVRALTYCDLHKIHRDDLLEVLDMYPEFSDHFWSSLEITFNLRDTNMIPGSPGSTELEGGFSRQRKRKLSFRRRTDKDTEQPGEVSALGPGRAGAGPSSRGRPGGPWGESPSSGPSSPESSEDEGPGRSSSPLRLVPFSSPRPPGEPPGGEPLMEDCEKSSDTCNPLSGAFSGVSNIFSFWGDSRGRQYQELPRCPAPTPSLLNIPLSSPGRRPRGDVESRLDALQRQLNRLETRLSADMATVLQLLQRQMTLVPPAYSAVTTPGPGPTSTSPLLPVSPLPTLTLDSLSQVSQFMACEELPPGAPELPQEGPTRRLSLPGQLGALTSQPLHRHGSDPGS
Summary of the method: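 Concentration-response qHTS measuring drop in thallium-sensitive dye signal. U2OS cells carrying BacMam hERG; compound exposure ~10 min, then stimulation buffer and 2 min read at 1 sec intervals.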

[20] = qHTS assay for small molecule agonists of the antioxidant response element (ARE) signaling pathway measured by Nrf2-dependant transcriptional activity - cell viability counter screen (AID 720653; active means well fitted curve in the direction sought with a large enough effect in the repeat runs; an effect the other way counts as inactive or inconclusive; further: on the % scale 0 is the no-effect control and ±100 the full control effect); settings: ARE-bla HepG2 viability, CellTiter-Glo ATP luminescence, 16 h; max response: active compounds read low
Summary of the method: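 ARE-bla HepG2 cells treated with compounds for 16 h at 37C; this counter screen measures viability as intracellular ATP by CellTiter-Glo luminescence after 30 min at room temperature.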

O=C(O)c1ccc(O)cc1O
inactive: activity change, negative = cytotoxicity [1] -3.65% and 5.93% | caspase-3 activation [2] -0.639% and 0.659% | Potency [3] | Potency [4] | Potency [5] | Potency [6] | Potency [7] | Potency [8] | Potency [9] | Potency [10] | Potency [11] | Potency [12] | Potency [13] | Potency [14] | Potency [15] | Potency [16] | outcome [17] | max response [18] 1.87% | Potency [19] | max response [20] 4.94% and 4%

c1ccccc1
inactive: activity change, negative = cytotoxicity [1] 3.93% and -11% | caspase-3 activation [2] 0.593% and 0.461% | Potency [3] | Potency [4] | Potency [5] | Potency [6] | Potency [7] | Potency [8] | Potency [9] | Potency [10] | Potency [11] | Potency [12] | Potency [13] | Potency [14] | Potency [15] | Potency [16] | outcome [17] | max response [20] -0.292% [middle of 4 runs]

Cc1c(N=C=O)cccc1N=C=O
inactive: activity change, negative = cytotoxicity [1] 6.1% | caspase-3 activation [2] -0.0166% | Potency [3] | Potency [4] | Potency [5] | Potency [6] | Potency [7] | Potency [8] | Potency [9] | Potency [10] | Potency [11] | Potency [12] | Potency [13] | Potency [14] | Potency [15] | Potency [16] | outcome [17] | max response [18] 6.11% and -21.4% | Potency [19] | max response [20] 0.551% and 0.668%

C1OCOCO1
inactive: activity change, negative = cytotoxicity [1] -10.6% | caspase-3 activation [2] 2.97% | Potency [3] | Potency [4] | Potency [5] | Potency [6] | Potency [7] | Potency [8] | Potency [9] | Potency [10] | Potency [11] | Potency [12] | Potency [13] | Potency [14] | Potency [15] | Potency [16] | outcome [17] | max response [18] 38.1% | Potency [19] | max response [20] -3.94%

O=C1CCc2ccccc2O1
inactive: activity change, negative = cytotoxicity [1] -10.3% | caspase-3 activation [2] 1.5% | Potency [3] | Potency [4] | Potency [5] | Potency [6] | Potency [7] | Potency [8] | Potency [9] | Potency [10] | Potency [11] | Potency [12] | Potency [13] | Potency [14] | Potency [15] | Potency [16] | outcome [17] | max response [18] 0.0036% | Potency [19] | max response [20] 2.06%

O=C(Nc1ccccc1)c1ccccc1O
inactive: outcome [17]

CCC(C)c1ccccc1O (centres undefined)
inactive: activity change, negative = cytotoxicity [1] 2.94% and 2.27% | caspase-3 activation [2] 0.687% and -0.479% | Potency [3] | Potency [4] | Potency [5] | Potency [6] | Potency [7] | Potency [8] | Potency [9] | Potency [10] | Potency [11] | Potency [12] | Potency [13] | Potency [14] | Potency [15] | Potency [16] | outcome [17] | max response [18] 0.496% and -0.838% and 1.78% | Potency [19] | max response [20] 15.2% and -6.24% and -8.74%

COC(=O)c1ccc(C)cc1
inactive: activity change, negative = cytotoxicity [1] -5.83% | caspase-3 activation [2] 0.483% | Potency [3] | Potency [4] | Potency [5] | Potency [6] | Potency [7] | Potency [8] | Potency [9] | Potency [10] | Potency [11] | Potency [12] | Potency [13] | Potency [14] | Potency [15] | Potency [16] | outcome [17] | max response [18] 25.4% and -1.75% | Potency [19] | max response [20] 2.73% and -0.323%
